A selection: hits, their analogues and other compounds. The true share with any hit is near 10%.
PLK1 PBD inh: PLK1 (human) polo-box domain binding inhibition. 2.8% of 360,000 active. Potency, µM, inactives show max response, negative = inhibition, usual class: inhibitors. AID 720504. P53350. Plk1 PBD binding of FITC phosphopeptide, fluorescence polarization; note: potency is the fitted concentration of half-maximal effect; series mostly up to about 57 µM; nearly all actives have a fitted effect of over 65% in size
Target sequence (P53350 whole entry, looked up, the tested form may be a part): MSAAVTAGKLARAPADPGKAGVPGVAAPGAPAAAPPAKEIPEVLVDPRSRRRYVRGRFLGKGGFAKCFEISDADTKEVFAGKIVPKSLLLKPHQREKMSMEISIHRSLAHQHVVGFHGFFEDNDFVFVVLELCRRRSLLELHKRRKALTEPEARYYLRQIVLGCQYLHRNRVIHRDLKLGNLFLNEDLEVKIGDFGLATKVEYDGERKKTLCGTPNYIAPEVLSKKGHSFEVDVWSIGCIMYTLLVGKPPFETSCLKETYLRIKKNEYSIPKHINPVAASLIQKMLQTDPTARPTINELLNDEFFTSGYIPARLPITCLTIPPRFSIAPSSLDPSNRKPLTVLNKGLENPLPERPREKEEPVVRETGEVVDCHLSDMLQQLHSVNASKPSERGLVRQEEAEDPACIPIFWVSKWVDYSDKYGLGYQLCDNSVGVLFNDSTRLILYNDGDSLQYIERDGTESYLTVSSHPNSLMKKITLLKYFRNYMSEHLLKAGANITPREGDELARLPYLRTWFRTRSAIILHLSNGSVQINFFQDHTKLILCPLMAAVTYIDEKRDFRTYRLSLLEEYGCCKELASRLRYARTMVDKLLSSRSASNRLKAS
Sfp PPTase inh: blocks B. subtilis Sfp PPTase activity. Q9F4F7. Biochemical Sfp PPTase activity, qHTS. Potency, µM, for inactives: largest response in the series, negative = inhibition, hits mostly inhibitors. 3.5% of 310,000 active;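 note: the enzyme is Sfp with the accession as filed and its product quenches rhodamine fluorescence; potency is the fitted concentration of half-maximal effect; 0% = enzyme reaction without inhibitor and -100% = no enzyme wells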
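Fluorescence-quenching assay: 15 nM Sfp-PPTase preincubated 15 min at room temperature with compound, then 5 uM rhodamine-CoA and 12.5 uM BHQ-2-labelled YbbR peptide added. Fluorescence (ex 525/em 598 nm) read at start and after 30 min; difference gives rate.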
VDR inhibitor: vitamin D3 receptor (human) inhibition | AID 504847 | 0.93% of 400,000 active | Potency, µM, inactives show max response, negative = inhibition, usual class: inhibitors | P11473 | VDR-SRC2-3 peptide fluorescence polarization, 2 h; note: potency is the fitted concentration of half-maximal effect
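Measured by FP: displacement of SRC2-3 coactivator peptide from VDR by library compounds, following a two-hour ambient incubation.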
CCT chaperon mod: cytosolic chaperonin activity modulation; activity change, % (concentration not given with the values), hits read low; purified chaperonin ATPase assay, HTRF ADP detection, 30 min; 0.3% of 360,000 active; in the data active = activity change below about -30%
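We incubate TRiC, 40 or 20 nM final, with library compounds at 76 uM and 10 uM ATP for 30 min at 37 °C. ADP formed is detected with Transcreener HTRF reagents after 30 min at room temperature.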
MmCpn inh: blocks the Methanococcus maripaludis chaperonin Mm-Cpn | AID 504842 | 0.031% of 330,000 active | purified Mm-Cpn ATPase, ADP Transcreener TR-FRET | Potency, µM (doses to about 76.9 µM), for inactives: at the top dose activity, negative = inhibition, hits mostly inhibitors; note: potency is the fitted concentration of half-maximal effect; nearly all actives have a fitted effect of over 80% in size
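ATPase read-out: TR-FRET ADP immunoassay (anti-ADP Eu cryptate vs ADP-d2), ex 320 nm, em 590/665 nm; signal drops as ADP forms. Enzyme 25 nM, ATP 10 uM, 30 min at 37°C after 10 min compound preincubation.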
G9a block: inhibitors of human histone lysine methyltransferase G9a. Q96KQ7. G9a H3K9 monomethylation, AlphaScreen, 2 h. Potency, µM (series often up to 102 µM), for inactives: top-dose activity, negative = inhibition, hits mostly inhibitors. 8.8% of 350,000 active; note: potency is the fitted concentration of half-maximal effect; nearly all actives have a fitted effect of over 75% in size
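Readings reflect AlphaScreen signal from monomethyl-H3K9 antibody detection. HMT at 20 nM; substrate b-H3K9 500 nM; cofactor SAM 20 uM; 2 h RT reaction; compounds tested as titrations in qHTS with 15 min preincubation.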
* hit, by the source's call; ? = inconclusive; . = not tested or not shown; [ ] = another dose, or the depositor's remark. Unless noted, calls come from the whole dose curve; as a rule, active = well fitted curve in the direction sought with a large enough effect; inconclusive = small, poorly fitted or top-dose-only effect, or another doubt; inactive = no such curve, though single readings can be large; an effect the other way counts as inactive or inconclusive. Unless noted, % is set by controls: 0 for no effect and ±100 for the full control effect.

SMILES	PLK1 PBD inh	Sfp PPTase inh	VDR inhibitor	CCT chaperon mod	MmCpn inh	G9a block
CCC(C)(C)n1nnnc1C(c1cc2ccc(OC)cc2[nH]c1=O)N1CCCCC1 (stereo unspecified)	-5.9%	2.6%	-25.3%	-1.4	-1.9%	?
O=C(/C=C/c1ccc([N+](=O)[O-])cc1)NC1CC2CCC1C2 (stereo unspecified)	5.97µM*	-8.3%	?	-0.3	0.2%	2.0%
Cc1cc(C)c2nc3s/c(=C/c4ccccc4)c(=O)n3c2c1	.	8.91µM*	.	.	0.3%	1.26µM*
CCOc1ccc(S(=O)(=O)NCc2cccs2)cc1C(C)C	-3.3%	.	-7.6%	-3.0	1.5%	10.5%
COc1ccc(C(c2c(C)n(C)n(-c3ccccc3)c2=O)c2c(C)n(C)n(-c3ccccc3)c2=O)cc1OC	0.1%	11.9%	2.7%	-0.6	-1.3%	?
COc1cc2[nH]c(=S)n(CCN3CCOCC3)c(=O)c2cc1OC	-5.6%	17.8µM*	-0.8%	-1.3	1.6%	?
O=C(NCCc1ccccc1)c1nnc(Cc2cccc(F)c2)o1	.	.	12.7%	.	.	42.4%[59 µM]
CCCCCCCCCCCCC/C=C/[C@@H](O)[C@@H](N)COP(=O)(O)O	.	3.2%	-2.5%	.	.	34.1%[59 µM]
O=C(c1ccc(F)cc1)N1CCC(c2nc3ccccc3s2)CC1	.	.	3.7%	.	.	?
Cc1ccc(CNS(=O)(=O)c2cc3c(cc2Cl)NC(=O)CO3)o1	.	.	10.0%	.	.	1.1%[59 µM]
COc1ccc(CNC(=O)c2cccc(N(C)C)c2)cc1	-22.5%	?	-7.1%	3.9	-2.3%	7.08µM*
COCC(=O)N1CCC(Oc2ccc(C(=O)N3CCCCCCC3)cc2)CC1	1.1%	4.9%	3.0%	-0.9	?	?
Cn1nc(C(=O)NCc2ccc(F)cc2)c2c1-c1ccccc1SC2	.	.	-0.4%	.	.	14.1µM*
COc1ccc(CNC(=O)c2ccccc2SCC(=O)N2CCCC2)cc1OC	7.6%	.	-2.0%	1.0	2.0%	44.7µM*
CCOc1cc(S(=O)(=O)NCc2cccs2)ccc1Cl	26.7µM*	16.0%	2.3%	-1.0	-0.1%	8.4%[12.7 µM]
CC[n+]1ccc2cc(OC)c(OC)cc2c1Cc1ccc(OC)c(OC)c1	?	?	-14.5%	-2.9	1.3%	22.4µM*
CCOC(=O)c1cc2c(ccn2C)n1CC(=O)N(Cc1ccccc1)c1ccc(F)cc1	-7.5%	-1.7%	9.6%	0.9	-4.0%	28.2µM*
CCCOc1ccccc1Cn1c(=O)sc2ccccc21	.	.	4.7%	.	.	260.6%[59 µM]
CCOc1ccc(S(=O)(=O)Nc2ccc3c(c2)OCO3)c2cccnc12	-11.9%	56.2µM*	-12.1%	1.5	0.1%	?
[O-][n+]1cccc(CO)c1	.	1.4%	3.4%	.	.	-13.8%[12.7 µM]
COCCCNc1nc2c(c(=O)n(Cc3ccccc3)c(=O)n2C)n1C	.	.	5.5%	.	.	5.8%[59 µM]
Cc1sc(NC(=O)C2=COCCO2)nc1-c1ccc(Br)cc1	-12.7%	.	-9.5%	-19.4	1.1%	8.5%[0.501 µM]
COC(=O)C(c1ccccc1Cl)N1CCc2sccc2C1 (stereo unspecified)	.	-9.2%	-13.7%	.	.	20.2%[59 µM]
OCC[C@@H]1C[C@@H](O)[C@H](O)[C@@]2(Cc3ccccc3O2)O1	-7.9%	11.1%	-5.2%	-1.1	-4.2%	15.8µM*
O=C(COC(=O)c1ccccc1OC(F)F)Nc1ccc(N2CCCCC2)cc1	4.0%	.	4.7%	-0.5	2.2%	7.94µM*
NC(=O)CC(NC(=O)c1ccc(Br)cc1)c1ccc(NCc2ccc(F)c(F)c2)c([N+](=O)[O-])c1 (stereo unspecified)	-3.6%	50.1µM*	10.7%	0.0	-6.5%	?
COc1cccc(NC(=O)CSc2ncc(S(=O)(=O)c3ccccc3)c(=O)[nH]2)c1	26.7µM*	23.9%	-29.1%	-1.6	1.1%	-32.2%
O=C(Nc1cccs1)Nc1c(F)c(F)cc(F)c1F	-4.1%	44.7µM*	-11.7%	1.6	0.5%	-8.0%[59 µM]
